# Source: PubChem BioAssay (NCATS)
# Results filed as inconclusive are left out. A number with no mark means an inactive call. Activity calls are given as the source filed them. The call rests on the fitted dose curve.
# Assay: Primary qHTS for Huh7 cytotoxicity: counterscreen for inhibitors of MERS-S pseudotyped particle cell entry (AID 1479147)
# Settings: cell viability read-out; series mostly up to 57.1 µM; activity change, negative = cytotoxicity: at the top concentration
# On the % scale 0 is the no-effect control and ±100 the full control effect.
SMILES,outcome,"activity change, negative = cytotoxicity"
NCCCC[C@H](NC(=O)[C@@H]1CCCN1C(=O)[C@@H]1CSSC[C@H](N)C(=O)N[C@@H](Cc2ccc(O)cc2)C(=O)N[C@@H](Cc2ccccc2)C(=O)N[C@@H](CCC(N)=O)C(=O)N[C@@H](CC(N)=O)C(=O)N1)C(=O)NCC(N)=O,inactive,
C[C@@H](O)[C@H]1C(=O)N2C(C(=O)O)=C(S[C@@H]3CN[C@H](C(=O)Nc4cccc(C(=O)O)c4)C3)[C@H](C)[C@H]12,,-4.55%
CO[C@H]1/C=C\O[C@@]2(C)Oc3c(C)c(O)c4c(O)c(c(/C=N/N5CCN(C6CCCC6)CC5)c(O)c4c3C2=O)NC(=O)/C(C)=C\C=C/[C@H](C)[C@H](O)[C@@H](C)[C@@H](O)[C@@H](C)[C@H](OC(C)=O)[C@@H]1C,,3.35%
O=C(O)[C@@H]1CCCN1,inactive,
O[C@@H]1[C@@H](O)[C@@H](O)OC[C@@H]1O,inactive [at 171 µM],
CCCCCCCCCCCCCC(=O)OCC(COP(=O)([O-])OCC[N+](C)(C)C)OC(=O)CCCCCCCCCCCCC (stereo unspecified),inactive,

# Assay: Primary qHTS for inhibitors of MERS-S pseudo-typed particle cell entry (AID 1479149); further: nearly all actives have a fitted effect of over 60% in size
# Settings: MERS-S pseudotyped particle entry, luciferase; series mostly up to 57.1 µM; activity change, negative = inhibition: at the top concentration
SMILES,outcome,"activity change, negative = inhibition"
COc1ccc(C(=O)N2CCN(c3ccc4c(c3)CCC(=O)N4)CC2)cc1OC,inactive,
OCC(O)COc1ccc(Cl)cc1 (stereo unspecified),inactive [at 171 µM],
CC(=O)OCC(=O)[C@@]12OC3(CCCC3)O[C@@H]1C[C@H]1[C@@H]3CCC4=CC(=O)C=C[C@]4(C)[C@@]3(F)[C@@H](O)C[C@@]12C,inactive,
O=S(O)CNc1ccc(S(=O)(=O)c2ccc(NCS(=O)O)cc2)cc1,inactive,
CN(C(=O)CO)c1c(I)c(C(=O)NCC(O)CO)c(I)c(C(=O)NCC(O)CO)c1I (stereo unspecified),,1.8%
CC(Oc1ccccc1)C(=O)N[C@@H]1C(=O)N2[C@@H]1SC(C)(C)[C@@H]2C(=O)O (stereo partly specified),inactive,
CC(=O)NC(C=O)C(O)C(O)[C@H](O)CO (stereo partly specified),inactive,
CNC(=O)C[C@@H](N)C(=O)N[C@@H](C(=O)N[C@@H]1C(=O)N2[C@@H]1SC(C)(C)[C@@H]2C(=O)O)c1ccc(O)cc1,,-2%
C[C@@H]1C[C@H]2[C@@H]3C[C@H](F)C4=CC(=O)C=C[C@]4(C)[C@@]3(F)[C@@H](O)C[C@]2(C)[C@@]1(O)C(=O)COC(=O)C(C)(C)C,inactive,
CN(C)C=Nc1c(I)cc(I)c(CCC(=O)O)c1I,inactive,
Nc1nc(CC(=O)Nc2ccc(CCNC[C@H](O)c3ccccc3)cc2)cs1,inactive,
CCCCC(CC)COC(=O)c1ccc(Nc2nc(Nc3ccc(C(=O)OCC(CC)CCCC)cc3)nc(Nc3ccc(C(=O)OCC(CC)CCCC)cc3)n2)cc1 (stereo unspecified),inactive,
CCCCC[C@H](O)/C=C/[C@@H]1[C@@H](C/C=C/CCCC(=O)O)[C@@H](O)C[C@H]1O,inactive,
CC1(C)C2CC[C@]3(C)C(C(=O)C=C4[C@@H]5C[C@@](C)(C(=O)O)CC[C@]5(C)CC[C@]43C)[C@@]2(C)CC[C@@H]1O (stereo partly specified),inactive,
Cn1cc(OCC(O)CNC(C)(C)C)c2ccccc2c1=O (stereo unspecified),inactive,
CCC(=C(CC)c1ccc(OP(=O)(O)O)cc1)c1ccc(OP(=O)(O)O)cc1,inactive [at 0.573 µM],
CC1(C)S[C@H]2[C@H](NC(=O)[C@@H](N)c3ccc(O)cc3)C(=O)N2[C@H]1C(=O)O,inactive,
CCN1CCN(C(=O)N[C@@H](C(=O)N[C@]2(OC)C(=O)N3C(C(=O)O)=C(CSc4nnnn4C)CS[C@@H]32)[C@H](C)O)C(=O)C1=O,inactive,
Cc1onc(-c2c(F)cccc2Cl)c1C(=O)N[C@@H]1C(=O)N2[C@@H]1SC(C)(C)[C@H]2C(=O)O,inactive,
OCC1OC(c2ccc(Cl)c(Cc3ccc(OC4CCOC4)cc3)c2)C(O)C(O)C1O (stereo unspecified),inactive,

SMILES,outcome,"activity change, negative = inhibition"
CC(=O)OCC1=C(C(=O)O)N2C(=O)[C@@H](NC(=O)CC#N)[C@H]2SC1,inactive,
CC(OC(=O)OC1CCCCC1)OC(=O)C1=C(CSc2nnnn2CCN(C)C)CS[C@@H]2[C@H](NC(=O)Cc3csc(N)n3)C(=O)N12 (stereo partly specified),,-9.01%
[2H]N[C@@H](Cc1ccccc1)C(=O)N1CCC[C@H]1C(=O)N[C@@H](CCCNC(=N)N)C(=O)N1CCC[C@H]1C(=O)NCC(=O)NCC(=O)NCC(=O)NCC(=O)N[C@@H](CC(N)=O)C(=O)NCC(=O)N[C@@H](CC(=O)O)C(=O)N[C@@H](Cc1ccccc1)C(=O)N[C@@H](CCC(=O)O)C(=O)N[C@@H](CCC(=O)O)C(=O)N[C@H](C(=O)N1CCC[C@H]1C(=O)N[C@@H](CCC(=O)O)C(=O)N[C@@H](CCC(=O)O)C(=O)N[C@@H](Cc1ccc(O)cc1)C(=O)N[C@@H](CC(C)C)C(=O)O)[C@@H](C)CC,,-9.94% [at 11.4 µM]
CN=C(NC)NCc1ccccc1,,-10.8%
Cc1cc(Nc2ncc(Cl)c(Nc3ccccc3S(=O)(=O)C(C)C)n2)c(OC(C)C)cc1C1CCNCC1,,1.94%
CN(CCCCCCN(C)C(=O)Oc1ccc[n+](C)c1)C(=O)Oc1ccc[n+](C)c1,inactive,
CO[C@@H]1[C@@H](O[C@@H]2O[C@H](C)[C@@H](O[C@H]3C[C@@](C)(O)[C@H](O)[C@H](C)O3)[C@H](N(C)C)[C@H]2O)[C@@H](CC=O)C[C@@H](C)[C@@H](O[C@H]2CC[C@H](N(C)C)[C@@H](C)O2)/C=C/C=C/C[C@H](C)OC(=O)C[C@H]1O,inactive,
CO[C@H]1C[C@@H]2CC[C@@H](C)[C@@](O)(O2)C(=O)C(=O)N2CCCC[C@H]2C(=O)O[C@H]([C@H](C)C[C@@H]2CC[C@@H](OCCO)[C@H](OC)C2)CC(=O)[C@H](C)/C=C(/C)[C@@H](O)[C@@H](OC)C(=O)[C@H](C)C[C@H](C)\C=C/C=C\C=C/1C,,-1.91% [at 26.4 µM]
C#C[C@]1(O)CCC2C3CCC4=C(CCC(=O)C4)C3CC[C@@]21C (stereo partly specified),inactive,
CCCCCCCCCCCCCCCCCC(=O)[O][Al],inactive [at 5.34 µM],
CC/C=C\C/C=C\C/C=C\C/C=C\C/C=C\CCCC(=O)O,inactive,
O=S(=O)(O)Oc1ccc(C(c2ccc(OS(=O)(=O)O)cc2)c2ccccn2)cc1,,3.26%
CO/N=C(\C(=O)N[C@@H]1C(=O)N2C(C(=O)O)=C(CSc3nnnn3C)CS[C@H]12)c1csc(N)n1,inactive,
CN1CCc2nc(C(=O)N[C@@H]3C[C@@H](C(=O)N(C)C)CC[C@@H]3NC(=O)C(=O)Nc3ccc(Cl)cn3)sc2C1,inactive,
NCCCC[C@H](NC(=O)[C@@H]1CCCN1C(=O)[C@@H]1CSSC[C@H](N)C(=O)N[C@@H](Cc2ccc(O)cc2)C(=O)N[C@@H](Cc2ccccc2)C(=O)N[C@@H](CCC(N)=O)C(=O)N[C@@H](CC(N)=O)C(=O)N1)C(=O)NCC(N)=O,inactive,
C[C@@H](O)[C@H]1C(=O)N2C(C(=O)O)=C(S[C@@H]3CN[C@H](C(=O)Nc4cccc(C(=O)O)c4)C3)[C@H](C)[C@H]12,inactive,
CO[C@H]1/C=C\O[C@@]2(C)Oc3c(C)c(O)c4c(O)c(c(/C=N/N5CCN(C6CCCC6)CC5)c(O)c4c3C2=O)NC(=O)/C(C)=C\C=C/[C@H](C)[C@H](O)[C@@H](C)[C@@H](O)[C@@H](C)[C@H](OC(C)=O)[C@@H]1C,,-12.5%
O=C(O)[C@@H]1CCCN1,inactive,
O[C@@H]1[C@@H](O)[C@@H](O)OC[C@@H]1O,inactive [at 171 µM],
CCCCCCCCCCCCCC(=O)OCC(COP(=O)([O-])OCC[N+](C)(C)C)OC(=O)CCCCCCCCCCCCC (stereo unspecified),inactive,
